From PubChem
Lassa entry inh: inhibitors of Lassa virus binding or cell entry. Lassa virus pseudotype entry inhibition, cell reporter. Potency, µM (titrated, usually from 37.9 µM), for inactives: top-dose activity change, negative = inhibition, usual class: inhibitors. 300,000 compounds, 1.2% hits; calls by dose curve; tested in HEK293 cells; note: potency is the fitted concentration of half-maximal effect; % is set by controls: 0 for no effect and ±100 for the full control effect; nearly all actives have a fitted effect of over 50% in size
Pf growth 96h: inhibits malaria parasite growth, 96 h; P. falciparum luciferase reporter growth, 96 h; Potency, µM (highest dose often 28.7 µM), for inactives: top-dose activity change, negative = inhibition, most hits filed as inhibitors; 320,000 compounds, 6.9% hits; AID 504834; note: potency is the fitted concentration of half-maximal effect; % is set by controls: 0 for no effect and ±100 for the full control effect
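P. falciparum expressing integrated firefly luciferase grown in erythrocytes (2% hematocrit, 0.05% parasitemia final) with compounds for 96 hours at 37 C, 5% CO2. Growth inhibition read as loss of luminescence after adding luciferase detection reagent.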
Marburg entry inh: blocks Marburg virus binding to or entry into cells; AID 540276; 300,000 compounds, 1.8% hits; Potency, µM (top dose mostly 37.8 µM), for the others: at the highest dose activity change, negative = inhibition, hits mostly inhibitors; Marburg virus pseudotyped entry inhibition, cell reporter; calls by dose curve; tested in HEK293 cells; note: potency is the fitted concentration of half-maximal effect; % is set by controls: 0 for no effect and ±100 for the full control effect
Cycloheximide cs: counter-screen for Shiga toxin inhibitors: cycloheximide protein synthesis inhibition | cell reporter, cycloheximide protein synthesis inhibition counterscreen | max response, % | 300,000 compounds, 12% hits; in the data active = max response mostly above about 13%, no sharp cut-off; inactive = mostly below about 14%; note: read at 38.3 µM for the half of the compounds with a filed dose; 0% is about no effect
Pf growth 48h: inhibits P. falciparum growth in the first generation, 48 h | P. falciparum luciferase growth in erythrocytes, 48 h | Potency, µM (highest dose often 28.7 µM), for the others: at the top dose activity change, negative = inhibition, hits mostly inhibitors | 310,000 compounds, 5.9% hits | AID 504832; note: potency is the fitted concentration of half-maximal effect; % is set by controls: 0 for no effect and ±100 for the full control effect
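A one-generation exposure of luciferase-tagged malaria parasites in RPMI 1640/Albumax erythrocyte culture, 37 C and 5% CO2. Inhibition is inferred from decreased luminescence after adding detection reagent.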
Shiga inhibitor: inhibitors of Shiga toxin in Vero cells | 290,000 compounds, 9.2% hits | Vero cells, Shiga toxin protein synthesis inhibition reporter | AID 2315 | inhibition, % at 38.7 µM; in the data active = inhibition mostly above about 28%, no sharp cut-off; inactive = mostly below about 43%; note: 0% is about no effect
Numbers without * were called inactive; u = inconclusive; x = no result shown; [ ] = remark or other dose. This is a sample that favours compounds with a hit; in the whole collection about 19% have one here. Unless noted, calls come from the whole dose curve; as a rule, active = well fitted inhibition curve with a large enough effect; inconclusive = small, poorly fitted or top-dose-only effect, or another doubt; inactive = no such curve, though single readings can be large or run the other way.

SMILES	Lassa entry inh	Pf growth 96h	Marburg entry inh	Cycloheximide cs	Pf growth 48h	Shiga inhibitor
COC(=O)C1Cc2c([nH]c3ccccc23)CN1 (stereo not given)	4.9%	101.0%	u	19.4	30.5%	37.4
N#C/C(=C\c1ccc(O)c(O)c1)C(=O)Nc1ccccc1	-7.1%	u	u	x	u	x
FC(F)(F)COc1nc(N2CCOCC2)nc(N(c2ccccc2)c2ccccc2)n1	u	24.1%	13µM*	-0.4	3.29µM*	-2.3
Oc1oc(-c2cccc3ccccc23)nc1/C=N/c1nccs1	21.9%	-3.4%	4.3%	1.6	14.1%	19.1
COc1ccc2nccc(/C=C/c3ccnc4ccc(OC)cc34)c2c1	-36.5%	3.7µM*	u	4.3	3.29µM*	6.5
Cc1ccc(SCc2nnc(N)s2)cc1	-3.6%	3.5%	u	10.3*	19.1%	0.0
CCOc1ccc(OCc2ccc(C(=O)N3CCCC(C)C3)cc2)cc1 (stereo not given)	6.0%	u	u	41.1*	75.4%	101.5*
C[C@H](NC(=O)[C@@H]1Cc2ccccc2CN1)C(=O)Nc1ccc2c(c1)OCCO2	x	-4.8%	x	36.2*	-8.6%	51.0*
O=C(CC(=O)NCCc1ccccc1)NCCc1ccccc1	16.6%[46.1 µM]	26.0%	15.0%[46.1 µM]	-2.2	0.3%	12.1
O=C(CCCC(=O)OCC(F)(F)C(F)F)Nc1nccs1	10.2%	9.2%	24.5%	-1.5	0.0%	17.2
CC(C)(C)C(=O)OCc1cn(-c2ccccc2)nn1	12.3%	43.6%	32.2%	30.4*	25.9%	59.4*
O=C(Nc1ccc2c(c1)OCO2)c1cccc(F)c1	u	x	-5.3%	34.3*	118.2%	75.1*
COc1cccc(N2CCN(C(=O)c3cnc4c(-c5ccc(F)cc5)c(C)nn4c3C)CC2)c1	3.7%[46.1 µM]	x	x	x	x	x
Cc1cc(NC(=O)COC(=O)c2cccc(S(=O)(=O)N3CCOCC3)c2)no1	-0.8%	14.5%	2.9%	-3.5	9.3%	0.9
CC(=O)Nc1ccc(NC(=O)CSc2nnc(NC(=O)C3CC3)s2)cc1	u	1.0%	6.7%	1.5	0.0%	16.7
Cc1coc2c(C)c3oc(=O)c(CCC(=O)N4C[C@H]5C[C@@H](C4)c4cccc(=O)n4C5)c(C)c3cc12	x	u	x	-3.9	3.29µM*	-4.4
O=C(O)C1C2C=CC(C2)C1C(=O)NCCCN1CCOCC1 (stereo not given)	6.0%	11.7µM*	-9.2%	16.0	5.5%	-18.8
Cc1c(NC(=O)Nc2ccc(F)cc2)c(=O)n(-c2ccccc2)n1C	-17.3%[46.1 µM]	13.7%	-4.6%[46.1 µM]	0.9	-5.0%	-14.8
Cc1cccnc1Nc1nc(-c2ccccc2)cs1	x	4.9%	x	66.6*	-42.5%	104.0*
Cc1ccc(C)n1-c1c(C(=O)NN)cnn1-c1ccccc1	-20.2%	u	-22.1%[46.1 µM]	-3.5	10.4µM*	-4.4
COc1ccc2cc(C(c3nnnn3C(C)(C)C)N3CCSCC3)c(=O)[nH]c2c1 (stereo not given)	4.4%	-2.8%	1.1%	-6.3	11.7µM*	-26.8
COc1ccc(-c2cc3c(=O)n(CC(=O)NCc4ccccc4OC)ncn3n2)cc1	x	3.8%	x	1.4	-12.2%	-3.2
O=[N+]([O-])c1ccc(O)c(/C=N/Nc2ccccn2)c1	u	u	u	22.5*	2.94µM*	28.8
FC(F)(F)c1ccc(Cl)c(-n2c(-c3cc(-c4ccco4)[nH]n3)n[nH]c2=S)c1	-15.8%	u	-26.9%	1.0	-12.2%	3.6
COc1ccccc1OCC(=O)Nc1nc2c(s1)CC(C)CC2 (stereo not given)	17.1%[46.1 µM]	x	11.4%[46.1 µM]	x	x	x
SMILES	Lassa entry inh	Pf growth 96h	Marburg entry inh	Cycloheximide cs	Pf growth 48h	Shiga inhibitor
CCCN(CCC)CC(O)Cn1cc(/C=C/C(=O)c2cccs2)c2ccccc21 (stereo not given)	u	2.4%	u	-1.5	7.38µM*	-6.0
O=C(Nc1ccc(F)cc1)N(Cc1ccco1)Cc1cc2cc3c(cc2[nH]c1=O)OCO3	-4.7%	u	17.8µM*	-1.5	10.4µM*	-12.6
CCc1cc2c(=O)c(-c3cscn3)coc2c(CN(C)C)c1O	-8.7%	u	-10.7%	-3.4	11.7µM*	-4.7
COc1ccc(Cn2c(O)c(C=Nc3ccc(OC)cc3)c3ccccc3c2=O)cc1	u	-3.6%	u	-2.8	-7.0%	-5.7
N#CC1(NC(=O)CSc2nc3ccccc3s2)CCCCC1	16.3%	-14.6%	u	x	u	x
COc1ccccc1Nc1nc2ccccc2[nH]1	u	u	-21.6%[46.1 µM]	28.6*	u	90.9*
CCOC(=O)c1sc2ccccc2c1NC(=O)c1coc2ccccc2c1=O	16.3%	-1.6%	u	-2.2	7.9%	-12.2
CCOC(=O)N1CCN(C(=O)CSc2ccc(-c3ccccc3OC)nn2)CC1	u	4.65µM*	-19.1%	9.4	u	-2.8
Clc1cncc(Cl)c1NNc1c2ccccc2nc2ccccc12	-4.4%	25.1%	-23.0%	-0.3	2.94µM*	19.4
Cc1ccc(-n2c(=O)c3cccnc3n2CC(=O)Nc2ccc(C)cc2Cl)cc1	26.1%[46.1 µM]	x	x	x	x	x
CCOc1ccc(NC(=O)CN(c2cc(C)cc(C)c2)S(=O)(=O)c2c(C)noc2C)cc1	x	u	x	3.4	6.7%	-7.3
O=c1cc(N2CCOCC2)oc2c1ccc1ccccc12	x	x	x	7.4	x	-11.6
CC(C)CNc1c2c(nc3ccccc13)CCC2	u	u	u	0.5	10.4µM*	-3.9
CC(=O)NC(CCS(C)(=O)=O)C(=O)Nc1ccccc1 (stereo not given)	x	25.3%	x	0.4	19.0%	6.5
Cc1ccc(NC(=O)COc2coc(CN3c4ccccc4CC3C)cc2=O)c(C)c1 (stereo not given)	-8.7%	u	-21.2%	x	u	x
Nc1c(-c2ccccc2)nc(Cl)nc1-c1ccccc1	-12.1%	-51.4%	u	14.4	50.5%	-16.3
Cc1c(CCO)c(=O)[nH]n1S(=O)(=O)c1ccc(F)cc1	9.1%[46.1 µM]	44.5%	-1.1%[46.1 µM]	-2.9	5.1%	14.8
CC(C)(C)OC(=O)N/N=C\c1ccc[nH]1	1.1%[46.1 µM]	24.6%	0.3%[46.1 µM]	41.2*	134.9%	57.7*
O=c1[nH]c2ccccc2cc1CN(c1ccccc1)S(=O)(=O)c1ccccc1	17.1%	6.6%	u	0.5	-8.8%	6.9
Cc1ccc(NC(=S)N/N=C/c2ccc(OCCC(C)C)cc2)c(C)c1	-18.9%	u	-22.8%	1.0	x	35.5
CC(C)CNC(=O)COC(=O)c1ccc(Cl)c(S(N)(=O)=O)c1	7.4%	x	-11.2%[46.1 µM]	2.2	22.0%	-2.2
NS(=O)(=O)c1ccc(CNC(=O)c2ccc3ccccc3n2)cc1	x	32.0%	4.1%[46.1 µM]	0.6	26.2%	6.8
CCCn1c(C)nc2c(c1=O)c1nc3ccccc3nc1n2CCC1=CCCCC1	u	u	23.1µM*	-3.3	u	2.3
c1ccc(C[n+]2csc3ccccc32)cc1	-1.2%	31.7%	13.2%	14.3	33.9%	108.8*
Oc1oc(-c2ccccc2)nc1C=Nc1ccccc1	2.2%	38.0%	2.0%	46.4*	12.3%	115.1*
O=C(/C=C/c1cccc(F)c1)Nc1ccc(S(=O)(=O)N2CCOCC2)cc1	17.6%	x	u	x	x	x
